This is part of a sample that, as a whole, favours compounds with a hit. Of some 79,000 tested, about 15% had one in any assay. Values without a mark were called inactive. Calls of active or inactive are those of the source. No stated cut-off is given here; in the data, active means growth inhibition above about 70%; inactive means the rest.
Assay: NCI Yeast Anticancer Drug Screen. Data for the cln2 rad14 strain (AID 165);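 further: 0% = growth equal to vehicle treated cultures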
Conditions: S. cerevisiae cln2 rad14 strain, stronger effect = higher value
Method: Growth inhibition of yeast strains with defined genetic alterations is measured as a screen for potential anti-cancer activity. Selected strains with alterations in DNA damage repair or cell cycle control were exposed to compounds and growth inhibition was measured relative to vehicle treated controls. The strain used in this assay is cln2 rad14

[1] = at 5.0 µM (retest, dose inferred, filed as 0.5)
[2] = at 50.0 µM (retest, dose inferred, filed as 5.0)

Compound | growth inhibition [1] | growth inhibition [2] | growth inhibition (at 50.0 µM)
CSc1ncccc1C(=O)[O][Sn]([c]1ccccc1)([c]1ccccc1)[c]1ccccc1 | 99% (active) | 99% (active) | 86.7% (active)
CC(C(O)c1ccccc1)C(O)(C(F)(F)F)C(F)(F)F (configuration not stated) | 1% | -4% | 15.5%
COc1ccc2nc3cc(Cl)ccc3c(NCCNc3c4ccc(Cl)cc4nc4ccc(OC)cc34)c2c1 | 37% | 90% (active) | 98.4% (active)
O=C(O/N=C1/CCC/C1=C\c1ccccc1)c1ccccc1 | 25% | 98% (active) | 97% (active)
Cn1cc(NC(=O)c2cc(NC(=O)CCCCCCCCC(=O)Nc3cc(C(=O)Nc4cc(C(=O)NCCC(N)N)n(C)c4)n(C)c3)cn2C)cc1C(=O)NCCC(=N)N | 45% | 95% (active) | 88% (active)
CC(=O)OCC1(O)OCC(OC(C)=O)C(OC(C)=O)C1OC(C)=O (configuration not stated) | 27% | -36% | -2.65%
Cc1c2c(c(C)c3ccncc13)S(=O)(=O)c1ccccc1-2 | 39% | 36% | 28.9%
Cc1ccc(C)c(NC(=O)CC2SC(=Nc3ccccc3Cl)NC2=O)c1 (configuration not stated) | 23% | 55% | 78% (active)
CC(=O)Oc1c(Cl)cc(Cl)cc1C(c1cc(Cl)cc(Cl)c1OC(C)=O)C(Cl)(Cl)Cl | -10% | 2% | 82.8% (active)
CCCCCCCCCCCC(=O)N1CCCC1 | -3% | 99% (active) | 99.2% (active)
CC(=O)OCC1OC(OC(C)=O)C(On2nnc3c(-c4ccccc4)c(C)nn32)C(OC(C)=O)C1OC(C)=O (configuration not stated) | 1% | 52% | 41.1%
C/C(=N\NC(=S)N1CCN(c2ccccn2)CC1)c1ncccn1 | -2% | 7% | 83.2% (active)
O=C(O)c1ccccc1Cc1ccc2c(c1)Cc1ccccc1-2 | -19% | 88% (active) | 71.2% (active)
N#CSCc1ccc(Cl)c(CSC#N)c1 | 10% | 98% (active) | 98.2% (active)

Reference: PubChem BioAssay (NCI)
